Reference: the supplement of paper PMC3334620
Whole data set: some 33,000 sequences, median “E-score (-0.5 to 0.5)” near -0.056, cut for the highest 2% near 0.38. What follows is part of a selection rich in the highest values, with near analogues and random picks from the rest.

target: Stb4 (UniProt P50104); experiment: PBM E-score (8-mer binding enrichment) (E-score (-0.5 to 0.5)); higher = stronger / more preferred TF binding; settings: protein concentration: 200 nM; construct: GST-DNA-binding domain
Experimental: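 Universal 'all 10-mer' protein binding microarrays (Agilent AMADID 015681) probed with GST-tagged S. cerevisiae TFs (full-length or DBD) made by in vitro transcription/translation (PURExpress), about 100-200 nM. Bound TF was detected with fluorescent anti-GST. Each ungapped 8-mer (which stands for itself and its reverse complement) is scored by the PBM enrichment score (E-score), a modified Wilcoxon-Mann-Whitney statistic from -0.5 to +0.5, computed with the Universal PBM Analysis Suite. Scale: above 0.35 generally sequence-specific binding.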

Sequence of UniProt P50104 (P50104 whole entry, the tested form may be a part): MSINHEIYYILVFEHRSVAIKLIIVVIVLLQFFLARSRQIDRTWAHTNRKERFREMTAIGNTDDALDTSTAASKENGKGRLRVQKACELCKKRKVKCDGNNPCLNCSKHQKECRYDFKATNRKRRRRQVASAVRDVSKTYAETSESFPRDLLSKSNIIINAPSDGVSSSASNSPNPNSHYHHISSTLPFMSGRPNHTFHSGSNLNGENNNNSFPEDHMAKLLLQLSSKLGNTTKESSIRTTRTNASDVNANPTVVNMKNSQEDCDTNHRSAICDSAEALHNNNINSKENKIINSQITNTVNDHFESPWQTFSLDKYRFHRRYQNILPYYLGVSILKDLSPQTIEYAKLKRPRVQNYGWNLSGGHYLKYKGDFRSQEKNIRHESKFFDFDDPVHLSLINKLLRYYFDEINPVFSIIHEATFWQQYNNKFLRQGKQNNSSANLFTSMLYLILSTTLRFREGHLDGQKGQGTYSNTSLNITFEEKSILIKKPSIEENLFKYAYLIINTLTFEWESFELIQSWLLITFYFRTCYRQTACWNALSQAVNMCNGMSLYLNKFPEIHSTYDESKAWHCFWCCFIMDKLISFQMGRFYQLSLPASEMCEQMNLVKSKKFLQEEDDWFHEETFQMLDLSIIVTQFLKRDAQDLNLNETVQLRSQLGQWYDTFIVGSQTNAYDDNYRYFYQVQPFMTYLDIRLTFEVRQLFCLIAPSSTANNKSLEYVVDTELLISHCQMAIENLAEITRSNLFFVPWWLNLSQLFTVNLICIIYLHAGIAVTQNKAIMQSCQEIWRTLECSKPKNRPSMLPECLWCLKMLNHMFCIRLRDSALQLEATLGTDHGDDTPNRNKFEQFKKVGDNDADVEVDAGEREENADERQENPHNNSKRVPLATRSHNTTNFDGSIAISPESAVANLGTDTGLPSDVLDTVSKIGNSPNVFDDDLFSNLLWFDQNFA

Sequence	PBM E-score
CCGGATAC	0.409
CCGGCCGA	0.356
ATCCGGAT	0.459
TTCGGAAA	0.474
CCCCGAAA	0.34
GTTTCCCA	-0.0576
CAACCATA	-0.251
AAGGCCTA	-0.225
GGGGTTTA	-0.0416
TAGATGCA	-0.222
AAGCCTAC	-0.253
TAGCCAAA	0.0424
GCCGGGAC	0.28
TCCTCCAA	-0.181
CACGCATG	-0.209
CTATCTAC	-0.0208
TCTAGTAA	-0.126
CCGAACGA	0.379
TGGATGAA	-0.185
CGGGGATC	0.279
GCCCACGC	-0.168
GGGGAATA	-0.0405
GTCTATTA	-0.00563
GGGAAATA	0.157
ATGTTCGA	-0.112

Sequence	PBM E-score
GCATCTCA	-0.222
AGGCTCGC	-0.00633
CTTCGGAC	0.386
GATCAGGA	-0.029
ACACAACC	-0.0108
ATCCCGAT	0.342
CTTCCTCA	-0.208
GTTTCCGA	0.466
ATCTCCGG	0.345
CCTCCGAC	0.209
GCAGCCGA	0.396
ATGCGAGA	-0.117
AACTCGGA	0.426
TGGGTAAA	-0.0511
GCCGAGGA	0.4
ATCGGGAC	0.284
CGTGCCGC	0.0918
CGCTATAC	0.0197
ATTAACCA	-0.136
TCCCGGGA	0.409
CCTGAACC	-0.232
CCAGACTC	-0.0717
CGCCGAAA	0.34
CTCATCTA	-0.116
AGTGATAG	-0.33

Sequence	PBM E-score
AGCTCGCA	-0.108
ATACATGA	-0.212
GGTTTTAA	0.126
ATTTTCCC	0.0682
ACCGAGGT	0.392
ACAACCTC	-0.114
CCCTTTTA	-0.172
CACCTCGC	0.0165
CGCATCCC	-0.0101
ACGGAAGG	0.313
TCGGGAAA	0.443
CGCGAAAG	-0.185
GTCGGGAA	0.377
GCTCGGAA	0.482
GACAAGTA	-0.0988
TCATTGCA	-0.328
GGCCTAAA	-0.102
GACGAGAA	-0.169
AGCTTCCA	0.0259
ATTCTCGG	0.425
GGAGAGAA	0.0164
GAATACCC	0.341
ACTCATCT	-0.224
GCCGAGAC	0.392
TGACTCAA	-0.149

Sequence	PBM E-score
ATATTCGG	0.399
CGGACAGA	0.129
ACTATCGG	0.236
CCTCCGAG	0.4
AACGGAAC	0.348
GGTCCGAC	0.292
ATGGTTTA	0.193
CCGAGACG	0.41
AAATGCGT	-0.129
ATCACAAA	-0.149
GCCTAGAC	-0.139
ATCCGGTG	0.397
GATGCTTA	-0.00303
ATTAGCCG	0.4
CCACTTGA	-0.0304
AGTTACTA	-0.103
ACGAGCCC	-0.198
CGCGAAGA	0.112
GCCGGATA	0.409
ACTTTGGC	0.123
AACATCGT	-0.0992
CACACCCG	0.3
GCGAGCAC	-0.135
AGTCCGAG	0.371
CCGCCGAC	0.217

Sequence	PBM E-score
CCGGATAG	0.424
AGGGTATC	-0.0302
GCGGGTAA	0.325
AGGTCGCC	0.00267
TAGTGAAA	-0.178
AAACTCGG	0.419
CCCCGAAG	0.354
ATGCGGGG	0.0133
AAGGCCTT	-0.207
CATCCCGA	0.401
CCAGGCTA	-0.289
ACGGAAGA	0.349
ACGGATCT	0.28
CTGGGATC	-0.0424
CTCCCGAA	0.43
CTATCGAG	-0.194
ATTCGGAG	0.324
AGTCACTG	-0.274
AGATGAGA	-0.103
CGCCTGCC	-0.0366
GGGATATA	0.168
GTGCCAGA	-0.31
CCGGGTAA	0.418
AGGAACGA	0.0238
ACTCCGAT	0.242

Sequence	PBM E-score
CGGATAGA	0.454
CGTTGATA	0.0343
CCGTCGTA	-0.0259
CATCTCGG	0.458
CCGAAACC	0.395
CCGGGTCA	0.276
GCGAGCTA	-0.0842
CCTGGCAG	-0.289
GAAGGCGA	-0.051
GAACGGTC	0.148
ACCTCGCC	-0.0213
CCGAACGG	0.413
ACTCGGCC	0.232
ACGAGCGC	-0.0806
ACTCGAGG	-0.152
ATCGGAAC	0.428
GGGCCACA	-0.0749
CGACTCGC	-0.0581
ACTCCAAC	-0.11
GCGTCCGA	0.282
CAGACCTG	-0.17
GATCCGAA	0.482
GGCTATAA	0.104
AACCGAGC	0.418
CATTCGGG	0.343

Sequence	PBM E-score
TCAGATCA	-0.235
GGCCCGGA	0.402
ACTGGTGA	-0.226
GCCGGACA	0.154
CTGGACGC	-0.278
CTGGAAAA	-0.00258
GCGGATCA	0.196
GGCCGAAC	0.313
ATGATCCG	0.397
CACGCTCG	0.119
GGATCATA	0.228
CAGAGAAG	-0.0211
CACACATG	-0.15
ACCTCCCT	-0.111
GACAGATC	0.0617
AAGATGTG	-0.156
GTCGCTCA	-0.129
CATTTTGA	-0.162
CGAGTAAA	0.143
CCGCTACA	0.109
GATCCGAC	0.434
GTCTCGAA	-0.255
CCCTTACA	-0.0902
CCACCCGC	0.194
ATCCCAAA	0.0397

Sequence	PBM E-score
ACGGAACG	0.327
ACTAGGGG	-0.0854
ATCTGACC	0.104
CTTCCGTC	0.341
GTCAGCGA	-0.138
CGGGAATA	0.417
ATGGCTAA	-0.0251
ATGTTCCG	0.448
ACAGTCAG	-0.0929
ACGGATCC	0.352
CGATCCTA	-0.0737
ACTCCTCT	-0.061
GGCTCGAA	-0.0314
CAATCGTC	-0.187
CAGGATAA	-0.12
GCGCGACC	-0.0286
CTTCGAAA	-0.2
ATAAGTAG	-0.157
ACATCCGA	0.486
CGGAAACC	0.347
CTTCGGGA	0.439
AGGATCAC	-0.249
AAAGAGCT	-0.128
CAGTTCCG	0.364
CTCGGCAG	0.444

Sequence	PBM E-score
TCTCGTAA	0.00218
CCACTGGG	-0.231
CCCGAGGA	0.388
ACGAAAAC	0.154
ACCCTCGG	0.426
TCCGTTAA	0.259
CCTCTTAA	-0.0505
ATCATCCG	0.414
GAGGAATC	-0.07
GTCGAATA	-0.181
ATACCGAA	0.392
TGGAACAA	-0.2
TAGCCCGA	0.245
ACCCGAGA	0.472
AGCGGATC	0.255
GCTTGCGA	-0.104
CCCTATAC	-0.154
CGCGAGGC	0.0155
CTGCCATC	-0.0272
CTTTCCGA	0.463
GATACCGA	0.291
GCGAGCGA	-0.0989
CGTTCGTA	-0.0524
CGAGTAAC	0.166
TCCCCGAA	0.37

Sequence	PBM E-score
GTCGGTTA	0.343
GGGTCTAA	-0.0158
ATTTCGAG	-0.0811
GGGTCTCA	8e-05
AAAAAGGT	-0.106
CGAAAACA	0.123
AATGACGC	-0.238
CAATTTAC	-0.00625
AGGGTAGA	-0.166
ATCGGACA	0.196
TCCGAGAA	0.455
TAATCCTA	-0.00858
AAATCATG	-0.27
GAACCGAA	0.397
CACTTCCC	0.0457
CGCGGAAG	0.357
ATCTTAAG	-0.187
GCGGGAGA	0.227
CGTATGGA	-0.0248
AGAGGTTC	0.0565
ACGAACTA	-0.194
CATTCGTA	-0.194
TCATCCCA	-0.181
GGTCGGGA	0.368
AGAAGGGG	-0.169

Sequence	PBM E-score
CCAAACAG	-0.345
CCGAGAAC	0.414
CACCCTCG	0.0812
TGCCGACA	0.359
AGCGTAGG	-0.0217
CCGAACAG	0.4
CCCGAGCA	0.405
GTTCCAAA	-0.0427
TATGAAGA	-0.0238
CATCCCGC	0.122
AAAGAAAC	0.0504
CGGGTTTA	0.389
ACACCAAT	0.00344
AGTCCGGC	0.0945
ACTTTCGG	0.416
CCGAGCGC	0.44
TCATCCAA	-0.191
ATTGCCGG	0.301
ACTTCGGA	0.458
CGATCCCG	0.342
ACATTGAT	0.0749
GATCCCAC	-0.00608
AGGTCGGA	0.345
AGTCTTCG	-0.008
ACCGAAGC	0.287

Sequence	PBM E-score
ACATTGCT	-0.233
CCGCTGAC	0.0389
CTCCGAGC	0.428
CACTCGAA	-0.267
GTTATCCA	0.0169
AATCATAA	-0.089
CGTCCGGA	0.3
CTCCTGGC	-0.113
CTCCGAAA	0.357
GATAAGCA	0.136
ATGCCGCA	0.0956
AGACTGAG	-0.107
AACTCCGA	0.412
CCGAACCG	0.447
CCTTCGGA	0.474
AGAACTTG	-0.161
CCTTCTAA	-0.338
CTCGGTAA	0.431
CTTTCGGC	0.386
ATGCCAAG	-0.177
AAAGTTAG	-0.00674
AGGATACG	-0.23
ACGCTCGA	-0.198
ACTAGGTA	-0.202
GCGTCGTA	0.0854

Sequence	PBM E-score
AGTCGGAA	0.451
ACGATCCG	0.399
GCCGAAAC	0.397
AAATTGCG	0.114
CCGACTAA	0.29
ACGGATAG	0.381
AGATCCGG	0.366
CTGGAGCA	-0.262
ATGCCCAG	0.0828
AGCATCCG	0.419
CTCGGAGA	0.406
GCCCGAGA	0.352
CAGCTTTA	-0.0389
CCTTGTGA	-0.0811
CGGATAAA	0.465
AATACTGG	-0.159
ACTCCGAG	0.395
TAATCCCA	-0.0875
AGACCCGG	0.305
GTCAGACA	-0.0277
GACCCAAC	-0.116
ATGCCTTC	-0.0568
ATCCGGTC	0.302
CTTCCCGA	0.438
ACCGCAGG	0.0861

Sequence	PBM E-score
CTTCCAAA	-0.174
CGAACCGC	0.0494
CACGAGGG	-0.0631
GAATCCGA	0.4
CAAATGCG	-0.127
CCTTCGCA	-0.236
CGGATATA	0.452
CAATCCGG	0.244
GGGAGACA	0.146
AGGAACGC	-0.097
ATTTGGGG	-0.0633
ATTTATGC	-0.126
ACCCGCGT	0.188
CCAAACTC	-0.0175
ACTGTACG	-0.153
TCGGGTCA	0.427
CCCGCAAC	0.228
AACATCCG	0.45
AAGCTGAT	0.104
CTTAGAAG	-0.29
GTCAGCTA	-0.259
GGAGCCGA	0.379
CTCAGATC	-0.103
CAGATCCC	0.00572
